For nine molecules, Potency results are on record in PubChem BioAssay (Tox21).

Unmarked numbers belong to inactive results. Results filed as inconclusive are left out. Calls of active or inactive are those of the source. Unless noted, the call rests on the fitted dose curve.

A short description of assay [1]: Nuclear factor erythroid 2-related factor 2/antioxidant responsive element (Nrf2/ARE) small molecule agonists: qHTS cell viability counter screen in human keratinocytes (AID 1919968; active means well fitted curve in the direction sought with a large enough effect in the repeat runs; an effect the other way counts as inactive or inconclusive; further: nearly all actives have a fitted effect of over 55% in size; further: potency means the concentration at half of the fitted maximal effect). In short, it runs like this:
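Cytotoxicity was multiplexed with the Nrf2/ARE luciferase assay in the same wells. Stably transfected HaCaT keratinocytes were treated with test compounds for 23 h at 37 C. Cell viability was then measured by CellTiter-Fluor fluorescence.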
In general terms: Quantitative high-throughput screening tests each substance at several concentrations.

A short description of assay [2]: Nuclear factor erythroid 2-related factor 2/antioxidant responsive element (Nrf2/ARE) small molecule agonists: luciferase reporter gene qHTS assay in human keratinocytes (AID 1919969). Further: nearly all actives have a fitted effect of over 35% in size. In general terms: In a reporter assay the amount or activity of a reporter protein is the signal.
Assay [3] addresses Gonadotropin-releasing hormone receptor (Homo sapiens) (UniProt P30968). The experiment in a line: Human gonadotropin-releasing hormone receptor (GnRHR) small molecule agonists, calcium flux assay in GnRHR-HEK293 cells (AID 1920063). Further: nearly all actives have a fitted effect of over 35% in size. In short, it runs like this: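 Agonist activity was measured as intracellular calcium flux in HEK293 cells engineered to stably express human GnRHR. After dye loading for 1 hour at 37 C, compounds in DMSO were added and fluorescence was followed for 3 minutes.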
(Calcium flux is commonly read through the fluorescence of an indicator in the cells.)

The target in assay [4] is KiSS-1 receptor (Homo sapiens) (UniProt Q969F8). The experiment in a line: Human kisspeptin (KISS1R) small molecule agonists, calcium flux assay in KISS1R-HEK293 cells (AID 1920064; active means well fitted curve in the direction sought with a large enough effect in the repeat runs; an effect the other way counts as inactive or inconclusive). The procedure, abridged:
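Agonist activity is monitored as intracellular calcium rise in engineered HEK293 cells carrying human KISS1R. Cells are dye-loaded for 1 h at 37 C before compound addition, and fluorescence is recorded for 3 min.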

Assay [5] is described as follows: G protein-coupled receptor (GPCR) small molecule agonists, calcium flux assay: HEK293 wild type cell line counter screen (AID 1920065). In short, it runs like this: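 Seed cells, incubate 18 h (37 C, 5% CO2); add calcium dye, 1 h at 37 C; pin-transfer compounds, ATP control or DMSO; read fluorescence 480/540 nm each second for 3 min.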
Assay [6] in a line: p53 small molecule agonists, cell-based qHTS assay with human liver microsomes: qHTS cell viability counter screen (AID 1963579). Further: nearly all actives have a fitted effect of over 45% in size. The procedure, abridged:
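Tox21 library compounds, delivered from DMSO stocks, were tested on p53RE-bla cells together with 0.5 mg/mL human liver microsomes and 0.5 mg/mL NADPH (final) over 16 h at 37 C; CellTiter-Glo luminescence served as the cytotoxicity measure.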

Assay [7] in a line: p53 small molecule agonists, cell-based qHTS assay with rat liver microsomes: qHTS cell viability counter screen (AID 1963580). Further: nearly all actives have a fitted effect of over 45% in size. In short, it runs like this:
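Cytotoxicity counter screen: intracellular ATP measured by CellTiter-Glo luminescence in the same wells as the beta-lactamase reporter read, on HCT-116 p53RE-bla cells exposed 16 h at 37 C to compounds with rat liver microsomes and NADPH, each 0.5 mg/mL final.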

Assay [8] is described as follows: p53 small molecule agonists, cell-based qHTS assay: qHTS cell viability counter screen (AID 1963581). Further: nearly all actives have a fitted effect of over 45% in size. The procedure, abridged:
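Viability was counter-screened in parallel with the p53 agonist reporter by measuring intracellular ATP luminescence in the same HCT-116 p53RE-bla wells after 16 h compound treatment at 37 C.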

Assay [9] has as its target Muscarinic acetylcholine receptor M1 (Homo sapiens) (UniProt P11229). The assay can be described thus: Cholinergic receptor muscarinic 1 (CHRM1) small molecule antagonists, cell-based qHTS assay (AID 1963588). Further: nearly all actives have a fitted effect of over 40% in size. In short, it runs like this:
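Compounds were tested at 15 concentrations in three independent runs. Dye-loaded CHRM1-CHO cells were exposed 5 min at room temperature before stimulation by acetylcholine added at 50nM. Intracellular calcium was read kinetically on FDSS for 3 min.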

The target is the same in assay [10]. The assay can be described thus: Cholinergic receptor muscarinic 1 (CHRM1) small molecule agonists, cell-based qHTS assay (AID 1963589). Further: nearly all actives have a fitted effect of over 35% in size. The procedure, abridged:
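Cells were plated and incubated 18 h at 37 C/5% CO2, loaded with calcium dye for 1 h at 37 C, then treated with compounds in DMSO. Fluorescence was recorded kinetically at 1 sec intervals.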

Assay [11] in a line: cAMP Responsive Elements (CRE) small molecule agonists, cell-based qHTS assay (AID 1963590). The procedure, abridged:
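Cells carrying a CRE-driven beta-lactamase reporter (HEK 293T) are seeded, incubated overnight (18 h), and treated with test compounds for 3 h at 37 C; reporter activity is then detected with a FRET substrate after 2 h at room temperature.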

A short description of assay [12]: cAMP Responsive Elements (CRE) small molecule antagonists, cell-based qHTS assay (AID 1963591; active means well fitted inhibition curve with a large enough effect in the signal ratio in the repeat runs, not every such curve was filed as active; the % refers to the signal ratio). In short, it runs like this:
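Cells (CRE-bla HEK 293T, DMEM with 10% dialyzed FBS and 25 mM HEPES) are seeded and incubated 18 h. Compounds are added with NKH477 agonist at 0.25 uM final for 3 h, then FRET substrate for 2 h.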

The target of assay [13] is Beta-2 adrenergic receptor (Homo sapiens) (UniProt P07550). The experiment in a line: Adrenergic beta2 receptor (ADRB2) small molecule antagonists, cell-based qHTS assay (AID 1963592). Further: series mostly up to about 92 µM; nearly all actives have a fitted effect of over 50% in size. The procedure, abridged: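 Assay format: CHO-ADRB2 cells, 18-20hr seeding at 37C/5% CO2, then compound plus 1nM isoproterenol agonist mix for 0.5hr RT. Homogeneous time-resolved fluorescence cAMP detection after 1hr, expressed as 665/615 nm ratio.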

For assay [14] the target is unchanged. The experiment in a line: Adrenergic beta2 receptor (ADRB2) small molecule agonists, cell-based qHTS assay (AID 1963593).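 Further: CHO cells stably overexpressing human ADRB2.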 The procedure, abridged: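 CHO cells stably over-expressing ADRB2 were plated overnight at 37C, then dosed with compounds plus a stimulation mix containing 100uM IBMX and 25uM Ro-20-1724 for 0.5hr at room temperature. cAMP was measured by HTRF competition, 1hr.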

The target of assay [15] is 5-hydroxytryptamine receptor 2A (Homo sapiens) (UniProt P28223). The experiment in a line: 5-hydroxytryptamine receptor 2A (HTR2A) small molecule antagonists, cell-based qHTS assay (AID 1963586). Further: nearly all actives have a fitted effect of over 45% in size. In short, it runs like this:
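CHO cells stably expressing human HTR2A were plated for 18 h at 37 C, then loaded with calcium dye for 1 h. Compounds were preincubated 5 min at room temperature before DOI (4 nM solution) was added. Kinetic fluorescence was read for 3 min.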

Assay [16] shares this target. The experiment in a line: 5-hydroxytryptamine receptor 2A (HTR2A) small molecule agonists, cell-based qHTS assay (AID 1963587). Further: nearly all actives have a fitted effect of over 30% in size. In short, it runs like this:
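CHO cells stably expressing human HTR2A, plated 18 h, loaded with calcium dye 1 h at 37 C. Agonist mode: compounds added and intracellular calcium fluorescence recorded kinetically for 2 min at 1 sec intervals.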

Assay [17] addresses D(2) dopamine receptor (Homo sapiens) (UniProt P14416). The assay can be described thus: Dopamine D2 receptor (DRD2) small molecule agonists, cell-based qHTS assay (AID 1963594). Further: nearly all actives have a fitted effect of over 35% in size. The procedure, abridged: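 HEK293 cells stably expressing human DRD2, pre-treated with PDE inhibitor Ro20-1724 (0.1 mM final) and compound 10 min at room temperature, then stimulated with NKH477 (200nM […]) for 30 min. cAMP read by HTRF (665/620 nm).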

The target is the same in assay [18]. The experiment in a line: Dopamine D2 receptor (DRD2) small molecule antagonists, cell-based qHTS assay (AID 1963595; active means well fitted inhibition curve with a large enough effect in the signal ratio in the repeat runs, with a control signal flat; the % refers to the signal ratio; further: potency means the concentration at half of the fitted maximal effect). In short, it runs like this: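 Antagonist mode in DRD2-HEK293 cells: after compound addition with 0.1 mM Ro20-1724, cells received quinpirole (12 nM) and NKH477 (200 nM) for 30 min at room temperature; HTRF cAMP read after 1 h detection.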

Sequence of Muscarinic acetylcholine receptor M1 (Homo sapiens) (P11229 whole entry, looked up): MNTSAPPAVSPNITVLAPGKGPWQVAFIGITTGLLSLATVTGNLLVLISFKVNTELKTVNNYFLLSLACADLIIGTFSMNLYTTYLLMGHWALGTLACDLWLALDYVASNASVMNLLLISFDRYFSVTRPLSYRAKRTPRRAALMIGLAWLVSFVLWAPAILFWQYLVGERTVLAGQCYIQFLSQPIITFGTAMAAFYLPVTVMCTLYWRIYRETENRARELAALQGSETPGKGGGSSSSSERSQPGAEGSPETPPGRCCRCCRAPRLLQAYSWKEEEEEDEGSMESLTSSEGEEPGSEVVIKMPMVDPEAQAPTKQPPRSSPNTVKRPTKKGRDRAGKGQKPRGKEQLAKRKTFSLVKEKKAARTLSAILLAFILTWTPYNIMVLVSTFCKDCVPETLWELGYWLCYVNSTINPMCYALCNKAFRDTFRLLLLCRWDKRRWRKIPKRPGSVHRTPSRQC
Sequence of Beta-2 adrenergic receptor (Homo sapiens) (P07550 whole entry, looked up): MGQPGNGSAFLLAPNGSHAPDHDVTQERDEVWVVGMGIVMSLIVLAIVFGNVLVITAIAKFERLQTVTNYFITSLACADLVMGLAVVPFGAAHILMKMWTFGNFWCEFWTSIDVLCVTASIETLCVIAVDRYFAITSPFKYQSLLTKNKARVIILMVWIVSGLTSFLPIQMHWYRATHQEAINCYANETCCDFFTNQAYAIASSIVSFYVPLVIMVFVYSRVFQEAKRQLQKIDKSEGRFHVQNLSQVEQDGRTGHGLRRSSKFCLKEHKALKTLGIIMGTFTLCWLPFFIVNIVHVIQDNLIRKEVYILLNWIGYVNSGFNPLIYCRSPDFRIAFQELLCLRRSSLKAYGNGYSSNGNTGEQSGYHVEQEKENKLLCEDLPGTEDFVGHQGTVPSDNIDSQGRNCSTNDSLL
Sequence of KiSS-1 receptor (Homo sapiens) (Q969F8 whole entry, looked up): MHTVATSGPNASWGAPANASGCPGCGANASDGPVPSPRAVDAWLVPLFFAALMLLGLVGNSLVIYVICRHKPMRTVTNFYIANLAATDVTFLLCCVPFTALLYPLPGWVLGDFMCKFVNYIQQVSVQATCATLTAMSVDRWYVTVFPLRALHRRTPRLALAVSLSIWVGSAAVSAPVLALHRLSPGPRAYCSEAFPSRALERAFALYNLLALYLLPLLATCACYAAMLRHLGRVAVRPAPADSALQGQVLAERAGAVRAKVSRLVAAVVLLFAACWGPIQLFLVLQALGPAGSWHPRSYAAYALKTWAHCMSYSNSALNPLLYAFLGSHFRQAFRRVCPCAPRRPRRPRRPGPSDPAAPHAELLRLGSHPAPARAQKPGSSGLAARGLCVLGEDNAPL
Sequence of 5-hydroxytryptamine receptor 2A (Homo sapiens) (P28223 whole entry, looked up): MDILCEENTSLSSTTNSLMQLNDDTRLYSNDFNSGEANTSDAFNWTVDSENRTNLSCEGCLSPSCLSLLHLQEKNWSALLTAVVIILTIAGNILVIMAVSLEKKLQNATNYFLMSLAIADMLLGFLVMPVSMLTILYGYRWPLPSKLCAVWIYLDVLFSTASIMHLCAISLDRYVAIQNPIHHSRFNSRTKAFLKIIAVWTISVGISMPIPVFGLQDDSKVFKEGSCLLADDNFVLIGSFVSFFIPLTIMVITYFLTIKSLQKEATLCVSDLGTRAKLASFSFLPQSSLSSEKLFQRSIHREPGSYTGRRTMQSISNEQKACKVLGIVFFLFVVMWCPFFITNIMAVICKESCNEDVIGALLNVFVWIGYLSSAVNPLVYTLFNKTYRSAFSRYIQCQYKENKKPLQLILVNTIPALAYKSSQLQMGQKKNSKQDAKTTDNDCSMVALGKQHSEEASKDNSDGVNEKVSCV
Sequence of Gonadotropin-releasing hormone receptor (Homo sapiens) (P30968 whole entry, looked up): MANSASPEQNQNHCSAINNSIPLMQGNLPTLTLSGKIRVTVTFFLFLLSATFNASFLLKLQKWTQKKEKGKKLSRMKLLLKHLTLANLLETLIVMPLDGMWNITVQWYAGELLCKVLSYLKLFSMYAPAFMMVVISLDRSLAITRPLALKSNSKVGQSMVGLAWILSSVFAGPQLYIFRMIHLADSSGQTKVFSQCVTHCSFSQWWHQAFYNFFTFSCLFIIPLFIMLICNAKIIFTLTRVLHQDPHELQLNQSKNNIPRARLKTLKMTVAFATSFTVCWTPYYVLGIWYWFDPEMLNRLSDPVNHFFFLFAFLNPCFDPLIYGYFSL
Sequence of D(2) dopamine receptor (Homo sapiens) (P14416 whole entry, looked up): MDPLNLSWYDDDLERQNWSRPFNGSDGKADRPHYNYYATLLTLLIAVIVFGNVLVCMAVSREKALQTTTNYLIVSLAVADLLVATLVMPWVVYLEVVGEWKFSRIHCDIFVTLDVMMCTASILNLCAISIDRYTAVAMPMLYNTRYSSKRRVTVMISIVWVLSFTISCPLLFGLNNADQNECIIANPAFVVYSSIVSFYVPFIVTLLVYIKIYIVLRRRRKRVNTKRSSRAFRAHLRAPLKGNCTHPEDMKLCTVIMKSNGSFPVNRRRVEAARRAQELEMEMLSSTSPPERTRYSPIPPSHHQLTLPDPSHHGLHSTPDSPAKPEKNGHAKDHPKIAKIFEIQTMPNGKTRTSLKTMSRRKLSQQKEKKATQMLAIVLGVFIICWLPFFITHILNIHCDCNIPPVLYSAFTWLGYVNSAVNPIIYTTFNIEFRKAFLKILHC

For `CCN1CCC[C@H]1CNC(=O)c1c(OC)ccc(Br)c1OC`, the Potency entry in assay [1], in assay [2], in assay [3], in [4], in assay [5] and in assay [6] was “inactive” throughout. Besides, the Potency result in [7], in assay [8], in assay [9], in assay [10], in assay [11] and in assay [12] was “inactive” each time. In addition, the Potency entry in assay [13] and in assay [14] was “inactive” each time.
Regarding `COc1ccc2c(c1)c1c3n2CCN(C)C3=NCC1`, the Potency result in [1], in assay [2], in [3], in assay [4], in assay [5] and in assay [6] was “inactive” in each case. In addition, the Potency result in [7], in assay [15], in [16], in [9], in assay [10] and in [11] was “inactive” in each case. The Potency entry in [12], in assay [13], in [17] and in assay [18] was “inactive” each time.
As for `CCC1(C)CC(=O)NC1=O` (stereo unspecified), the Potency result in assay [1], in [2], in assay [3], in assay [4], in [5] and in assay [6] was “inactive” each time. For the same molecule, the Potency result in assay [7], in [8], in [11], in [12], in assay [13] and in [14] was “inactive” throughout. The Potency result in assay [17] and in [18] was “inactive” in each case.
With `Cc1nc2c([nH]1)c(=O)n(C)c(=O)n2Cc1ccco1`, the Potency result in assay [1], in [2], in assay [3], in assay [4], in assay [5] and in assay [6] was “inactive” in each case. The Potency entry in assay [7], in assay [15], in [16], in assay [9], in [10] and in assay [12] was “inactive” in each case. Further, the Potency entry in assay [13] and in [18] was “inactive” in each case.
Take `CN1C(C(=O)Nc2ccccn2)=C(O)c2sccc2S1(=O)=O`: the Potency entry in assay [1], in [2], in [3], in assay [4], in assay [5] and in [6] was “inactive” throughout. The Potency entry in assay [7], in assay [8], in [11], in assay [12], in [13] and in assay [14] was “inactive” in each case. The Potency entry in assay [17] and in assay [18] was “inactive” each time.
Regarding `CC(=O)OCC(CCn1cnc2cnc(N)nc21)COC(C)=O`, the Potency entry in assay [1], in assay [2], in assay [3], in assay [4], in [5] and in [6] was “inactive” each time. Also, the Potency result in [7], in assay [8], in assay [11], in [12], in assay [13] and in assay [14] was “inactive” throughout. The Potency result in [17] and in [18] was “inactive” throughout.
Turning to `CC(C)CO`, the Potency entry in assay [1], in assay [2], in [3], in [4], in assay [5] and in assay [6] was “inactive” throughout. In addition, the Potency entry in assay [7], in assay [8], in assay [11], in assay [12], in [13] and in assay [18] was “inactive” each time.
Take `CN1CCC[C@@H]1c1cccnc1`: the Potency entry in [1], in assay [2], in assay [3], in assay [4], in [5] and in assay [6] was “inactive” in each case. Also, the Potency result in assay [7], in assay [8], in assay [11], in assay [13], in assay [14] and in assay [18] was “inactive” each time.
In the case of `Fc1ccc(C(c2ccc(F)cc2)N2CCN(C/C=C/c3ccccc3)CC2)cc1`, the Potency in [1] and in assay [18] was 16.8 µM (active) each time. The Potency entry in [2], in [3], in assay [4], in assay [5], in assay [6] and in assay [7] was “inactive” each time. For the same molecule, the Potency entry in [8], in [13] and in assay [17] was “inactive” in each case.
